High-throughput results: PubChem BioAssay, National Center for Advancing Translational Sciences (NCATS)
This is a sample that favours compounds with a hit; in the whole collection about 19% have one here.
HT1080NT lethal: kills 2HG-producing HT-1080-NT fibrosarcoma cells; AID 686970; HT-1080-NT fibrosarcoma viability, CellTiter-Glo ATP luminescence, 48 h; Potency, µM (titrated, usually from 46.1 µM), hits mostly cytotoxic; 1.6% of 360,000 active;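 note: NT is the 2HG producing partner of a matched IDH1 knockdown line; nearly all actives have a fitted effect of over 55% in size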
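Viability of the 2HG-overproducing fibrosarcoma line after 48 hours of compound exposure at 37 degrees C was determined by luminescence with CellTiter-Glo, and concentration-effect curves were then fitted and categorized.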
IL1B secr inh: blocks inflammasome-driven IL-1 beta release; THP-1 LPS/ATP IL-1B secretion, AlphaLISA, 16 h; active compounds read low; activity change, % at 57.5 µM; 4.7% of 360,000 active; AID 743279; in the data active = activity change below about -50%; inconclusive = mostly about -30% to -49%
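THP-1 cells pretreated 1 hr with compounds (up to 57.5 uM final), then stimulated with LPS (250 ng/mL final) plus ATP (1.25 mM final); secreted IL-1B measured by AlphaLISA after 16 hr, decreased signal indicating inhibition.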
TDP1 cell noCPT: qHTS for Inhibitors of human tyrosyl-DNA phosphodiesterase 1 (TDP1): qHTS in cells in absence of CPT | AID 686978, 2013 | DT40 Tdp1-/- hTDP1 cells, no CPT, ATP luminescence, 48 h | Potency, µM (top dose mostly 46.2 µM), usual class: inhibitors | 15% of 420,000 active; note: nearly all actives have a fitted effect of over 55% in size
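Growth of hTDP1-complemented DT40 Tdp1-knockout cells is measured by ATP luminescence after at least 48 hr compound exposure at 37 °C, with DMSO substituting for the 20 nM CPT used in the parallel screen.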
HT1080 IDH1KD tx: toxicity to HT-1080 IDH1 knockdown cells (counter line); 2% of 360,000 active; Potency, µM (doses to about 46.1 µM), most hits filed as cytotoxic; HT-1080 IDH1 knockdown viability, ATP luminescence, 48 h; AID 686971
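% activity derives from luminescence (CellTiter-Glo), normalised to DMSO and no-cell wells. HT-1080-IDH1KD cells, 750/well, had 48 h compound exposure at 37 °C.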
ELG1 DNA repair: inhibitors of ELG1-dependent DNA repair in HEK293T cells; HEK293T ELG1-luciferase reporter, luminescence, 16 h; DNA damage induced by 5-fluorouridine; Potency, µM (top dose mostly 46.1 µM), actives largely listed as inhibitors; 2.3% of 330,000 active; AID 504467; note: nearly all actives have a fitted effect of over 55% in size
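Luminescence from the luciferase reporter, measured 30 min after ONE-Glo reagent at room temperature, was the read-out. Beforehand, 2,000 cells per well were exposed for 16 hr at 37 °C to 5-fluorouridine together with compound or vehicle.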
TDP1 cell CPT: growth inhibition of DT40 Tdp1-/-;hTDP1 cells with camptothecin (screen for TDP1 inhibitors) | chicken DT40 Tdp1-/-;hTDP1 cells + 20 nM CPT, ATP luminescence, 48 h | Potency, µM (series often up to 46.2 µM), actives largely listed as inhibitors | 12% of 420,000 active | AID 686979; note: nearly all actives have a fitted effect of over 55% in size
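Chicken DT40 Tdp1-/- cells complemented with human TDP1, 400 cells/well, exposed to compounds plus 20 nM camptothecin for at least 48 h at 37 C; viability read as ATP content by CellTiter-Glo luminescence.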
Hits are given with their value; i = inactive; ? = inconclusive; nt = not tested or not shown; [ ] = another dose, or the depositor's remark. Unless noted, calls come from the whole dose curve; as a rule, active = well fitted curve in the direction sought with a large enough effect; inconclusive = small, poorly fitted or top-dose-only effect, or another doubt; inactive = no such curve, though single readings can be large; an effect the other way counts as inactive or inconclusive.

SMILES | HT1080NT lethal | IL1B secr inh | TDP1 cell noCPT | HT1080 IDH1KD tx | ELG1 DNA repair | TDP1 cell CPT
N#Cc1c(Oc2ccc3ccccc3c2)sc(C(=O)c2ccccc2)c1N | i | -107 | ? | i | 12µM | ?
O=C(COc1ccc(/C=N/NC(=O)CSCc2ccc([N+](=O)[O-])cc2)cc1)NCc1ccco1 | i | i | ? | i | 23µM | ?
CC(NC(=O)c1ccccc1)C(=O)OCC(=O)c1c(N)n(C)c(=O)n(C)c1=O (stereo unspecified) | i | i | i | i | i | i
CCOC(=O)c1ccc(-n2c(=S)sc3c(=O)[nH]c(C)nc32)cc1 | i | i | 16.4µM | i | i | ?
CC1(C(=O)Nc2cnc3ccccc3c2)CCN1C(=O)CC(c1ccccc1)c1ccccc1 (stereo unspecified) | i | i | 16µM | i | nt | ?
O=C(NCC(c1ccc(F)cc1)N1CCOCC1)c1ccc([N+](=O)[O-])o1 (stereo unspecified) | ? | nt | 25.9µM | ? | ? | 20.6µM
Fc1ccc(N/N=C2/CC(c3ccccc3)Oc3ccccc32)c(F)c1 (stereo unspecified) | i | -52 | i | i | ? | i
CCC(=O)N1CCC2(CC1)Oc1ccc(Cl)cc1C(=O)C21CC(c2ccccc2)=NO1 (stereo unspecified) | i | i | 26µM | i | i | ?
CCc1ccc(NC(=O)CCS(=O)(=O)c2ccc3c(c2)oc(=O)n3C)cc1 | nt | nt | i | nt | nt | i
Cc1ccccc1-c1csc(C(O)c2ccc(F)c(F)c2)n1 (stereo unspecified) | ? | i | ? | i | nt | ?
CC1(Cc2ccccc2Cl)C(=O)Nc2cc(-c3ccccc3Cl)ccc21 (stereo unspecified) | ? | i | ? | ? | nt | ?
CC1(C(=O)NS(=O)(=O)c2ccccc2Cl)CCN1C(=O)c1cccc2ccccc12 (stereo unspecified) | i | i | i | i | nt | i
FC(F)Oc1ccc(C2N=C(c3ccccc3)NO2)cc1 (stereo unspecified) | i | i | i | i | ? | i
CC(=O)Nc1ccc(NC(=O)c2ccc3sc([C@H]4C[C@H](O)[C@@H](CO)O4)nc3c2)cc1 | i | i | i | i | nt | i
Cc1ccc(-c2cc(C(=O)OCC(=O)c3ccccc3)c3cccc(Cl)c3n2)cc1 | nt | nt | 6.51µM | nt | nt | ?
O=C(Nc1cccc(-c2nc3ccccc3[nH]2)c1)c1ccccn1 | i | i | 13µM | i | i | 18µM
Cc1cc(-c2ccc(C)c(S(=O)(=O)NCCc3ccc(S(N)(=O)=O)cc3)c2)on1 | i | i | ? | i | i | ?
O=C(CN1C(=O)c2cccnc2Oc2ccc(Cl)cc21)NCCCc1ccccc1 | i | i | ? | i | 18µM | 23µM
NC1=NC[C@@H](CC2CCCCC2)N1CCc1cc(C(F)(F)F)cc(C(F)(F)F)c1 | i | -109 | 3.7µM | ? | i | 3.3µM
COc1cccc(NC(=O)CN2C(=O)C(c3ccc(C)cc3)=NC23CCCCCC3)c1 | i | i | ? | i | i | ?
CCN1c2ccccc2-c2nc(SCC(=O)NCc3ccccc3)ncc2S1(=O)=O | nt | nt | 23.1µM | nt | nt | 18.4µM
O=C(OCC(O)C(O)C(O)C(SCc1ccccc1)SCc1ccccc1)c1ccccc1 (stereo unspecified) | i | -72 | ? | ? | nt | 29µM
CN(C)S(=O)(=O)c1cccc(N2C(=O)CC3(CCCCC3)CC2=O)c1 | i | i | i | i | ? | i
C[C@H]1CN([C@@H](C)CO)C(=O)CCCn2nncc2CO[C@@H]1CN(C)C(=O)NC1CCCCC1 | i | i | i | i | nt | i
CCc1nc(-c2ccc(OC)c(OC)c2)cc2cc(OC)c(OC)cc12 | i | i | 21µM | i | 26µM | 16µM
SMILES | HT1080NT lethal | IL1B secr inh | TDP1 cell noCPT | HT1080 IDH1KD tx | ELG1 DNA repair | TDP1 cell CPT
CCCCNC(=O)c1nc(-c2ccccc2)oc1-c1ccc(Cl)cc1 | ? | i | ? | ? | nt | ?
CCOC(=O)C1CCN(C(=O)c2cc3c(-c4ccc(OC)c(OC)c4)nn(C)c3s2)CC1 | i | i | 21µM | i | ? | 16µM
Cc1cc(=O)[nH]c(NN=Cc2cc(Br)ccc2O)n1 | i | ? | 2.9µM | ? | nt | 2.6µM
Cc1nc2ccc(NS(=O)(=O)c3ccc(Br)cc3)cc2s1 | i | i | 5.2µM | i | i | 13µM
Cc1ccc(CNC(=O)C2(C)CCN2C(=O)Cc2ccc(-c3ccccc3)cc2)cc1 (stereo unspecified) | ? | i | 23µM | ? | nt | ?
C=CCn1c(SCc2cc(C(C)=O)ccc2OCC)nc2ccccc2c1=O | ? | i | 0.82µM | 2.3µM | ? | 1.6µM
COc1cccc(CNC(=O)CCc2c(C)nc3c(c2C)c(=O)n(C)c(=O)n3C)c1 | nt | nt | i | nt | nt | i
COc1cccc(CNC(=O)CSc2ncc3c(n2)-c2cc(Cl)ccc2N(C)S3(=O)=O)c1 | nt | nt | ? | nt | nt | 21µM
Cc1ccc(NC(=O)C2CCCN(S(=O)(=O)c3cn(C(C)C)cn3)C2)c(C)c1 (stereo unspecified) | nt | nt | i | nt | nt | i
CN(C)CC1CCC/C(=C\c2ccc(OC(=O)c3ccc(Cl)cc3)cc2)C1=O (stereo unspecified) | ? | -99.6 | 0.411µM | 2.91µM | nt | 0.517µM
O=C(N=Nc1c(O)n(Cc2ccccc2)c2ccccc12)c1ccc(O)cc1 | i | ? | 23µM | i | ? | ?
O=C(CSCC(=O)N1CCOCC1)Nc1nc(-c2ccccc2)cs1 | i | i | i | i | ? | i
Cc1ccc(S(=O)(=O)N(CC(=O)NCC2CCCO2)c2cccc([N+](=O)[O-])c2)cc1 (stereo unspecified) | i | i | i | i | i | i
Cc1cc(C)nc(Nc2nc3ccccc3s2)n1 | i | i | i | i | ? | i
CC(Sc1ccccc1)C(=O)N/N=C/c1ccccc1 (stereo unspecified) | i | i | ? | i | nt | i
O=C(N/N=C/c1ccccc1Cl)c1[nH]c2ccc(Br)cc2c1-c1ccccc1 | 0.517µM | i | 0.651µM | 0.461µM | i | 1.3µM
COC(=O)CCCCCCCCC(O)CN(C)C (stereo unspecified) | i | i | 16µM | ? | i | ?
CC(NC(=S)Nc1ccccc1C(F)(F)F)C1CC2CCC1C2 (stereo unspecified) | i | i | i | i | i | i
c1ccc2c(c1)COc1c3ncccc3nn1-2 | i | ? | ? | i | nt | i
O=C(Cn1c(C(F)(F)F)nc2ccccc21)N=Nc1c(O)[nH]c2ccc(Br)cc12 | i | i | 18.4µM | i | i | ?
CCOc1ccc(S(=O)(=O)n2nc(C)cc2C)c2ccccc12 | i | i | ? | i | i | 23µM
COC(=O)[C@]12CCCCC=C1N(CCc1ccc(OC)c(OC)c1)C(=O)[C@H](CC(=O)NCC1CCCCC1)C2 | i | ? | ? | i | nt | ?
